This is an account of results in PubChem BioAssay (NCATS).

Records with an inconclusive call do not appear. Activity calls are given as the source filed them. Unless noted, calls follow the shape of the dose curve; as a rule, active = well fitted curve in the direction sought with a large enough effect; inconclusive = small, poorly fitted or top-dose-only effect, or another doubt; inactive = no such curve, though single readings can be large; an effect the other way counts as inactive or inconclusive.

Assay [1] addresses Mitogen-activated protein kinase 10 (Mus musculus) (UniProt Q61831). Nature of the assay: JNK3 AlphaScreen Assay (AID 530; active = well fitted curve in either direction with a large enough effect, not every such curve was filed as active;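 also: kinase came from lysate of stimulated human HepG2 cells; signal reports phosphorylation of biotinylated GST-cJun 1-79 at Ser73 with 10 µM ATP; % is scaled to controls: 0 for no effect and ±100 for the full control effect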). An outline of the steps:
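Kinase buffer: 20 mM Tris-HCl pH 7.6, 10 mM MgCl2, 1 mM DTT, 0.1 mM Na3VO4, 0.01% Tween-20; ATP 10 uM. Substrate biotin-GST-cJun(1-79), enzyme from activated HepG2 lysates. Detection by Ser73 phospho-antibody AlphaScreen.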

A short description of assay [2]: Cell Viability - N2a (AID 540).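 Also: cells exposed to compound for 40 h at 37 °C; plate controls were DMSO alone for no effect and tamoxifen control for full effect; nearly all actives have a fitted effect of over 45% in size.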 To be noted: N2a mouse neuroblastoma cell viability; activity change, negative = cytotoxicity: at 92.2 µM (top of the series). An outline of the steps: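 N2a mouse neuroblastoma, 1500 cells/well, 5 hr settle; compound 40 hr, 37 °C; CellTiter-Glo 20 min RT; luminescence; Hill-fit AC50.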
A short description of assay [3]: Cell Viability - HUV-EC-C (AID 542).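 Also: cells exposed to compound for 40 hours; % is scaled to controls: 0 for no effect and ±100 for the full control effect; nearly all actives have a fitted effect of over 35% in size.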 In a few lines: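 Luminescent ATP read-out (CellTiter-Glo, 20 min room temperature) after 40 hr compound treatment of HUV-EC-C cells at 37 °C. Concentration-response data fitted with the standard Hill equation to give AC50; tamoxifen and doxorubicin served as positive controls.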
Assay [4] can be described thus: Cell Viability - Renal Proximal Tubule (AID 545).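 Also: cells exposed to compound for 40 hours; 0% = DMSO only and -100% = 100 µM tamoxifen; nearly all actives have a fitted effect of over 40% in size.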 In a few lines: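 Primary rat renal proximal tubule cells (1000/well) were treated with compounds for 40 hr at 37 °C in complete medium. Intracellular ATP was measured by CellTiter-Glo luminescence, and AC50 values came from Hill-equation fits of concentration-response data.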
Assay [5] can be described thus: Cell Viability - Mesenchymal (AID 546).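 Also: cells exposed to compound for 40 hours before reading; 0% = DMSO only and -100% = 100 µM tamoxifen.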 In a few lines:
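CellTiter-Glo luminescence (intracellular ATP, 20 min room temperature) after 40 hr compound exposure at 37 °C of 1000 glomerulus-derived human kidney mesenchymal cells/well; AC50 values obtained by fitting qHTS concentration-response data to the Hill equation.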

Assay [6] can be described thus: Cellular Toxicity (caspase-3) Mesangial (AID 660).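 Also: combined caspase 3 and 7 activity read by Caspase-Glo luminescence; cells exposed to compound for 16 h before the caspase read.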 In a few lines: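 Luminescent Caspase-Glo 3/7 readout (aminoluciferin substrate cleavage, 20 min RT) after 16 h compound exposure at 37 °C of normal human mesangial cells. Signal increase normalized between DMSO basal and 100 uM tamoxifen; Hill-equation AC50.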
Assay [7] in a line: Cellular Toxicity (caspase-3) Renal Proximal Tubule (AID 667).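 Also: cells exposed to compound for 16 hours at 37 °C before detection; 0% = DMSO basal and 100% = 10 µM staurosporine.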 An outline of the steps: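 Primary rat proximal tubule cells, 1000/well, 5 h plating at 37 °C, then compound 16 h at 37 °C. Caspase-Glo 3/7 reagent, 1 h RT, luminescence. Normalized to DMSO (basal) and 10 uM staurosporine (100%); Hill-fit AC50.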
Assay [8] deals with Cytochrome P450 3A4 (Homo sapiens) (UniProt P08684). Put plainly: qHTS Assay for Inhibitors and Substrates of Cytochrome P450 3A4 (AID 884). Also: nearly all actives have a fitted effect of over 50% in size. Also: potency is read from the fitted curve at half-maximal effect. An outline of the steps: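 Luminescent readout of luciferin produced by CYP3A4 (20 nM) dealkylation of Luciferin-PPXE, 25 uM (its KM). NADPH-driven reaction ran 60 min at RT after 10 min compound preincubation; data scaled to 57 uM ketoconazole as 100% inhibition.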
Background: In qHTS, concentration-response curves come from the screen itself.

The nature of assay [9]: MultiTox-Fluor Cytotoxicity Assay - LYMP1-001 - Live Cells (AID 947).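 Also: 0% = DMSO only and full inhibition = tetraoctylammonium bromide control.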
A short description of assay [10]: Cell Viability - LYMP2-005 (AID 967).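 Also: plate controls were DMSO only for no effect and 92 µM tetraoctylammonium bromide control for full effect.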 In a few lines:
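CellTiter-Glo luminescence (cellular ATP) read-out; LYMP2-005 lymphoblastoid cells, 2500/well, 5 h pre-incubation, then 24 h compound exposure at 37 C in complete medium. Tetraoctylammonium bromide positive control; AC50 by standard Hill fit.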

The nature of assay [11]: Cell Viability - LYMP2-010 (AID 981).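 Also: cells exposed to compound for 24 hours at 37 °C; % is scaled to controls: 0 for no effect and ±100 for the full control effect; nearly all actives have a fitted effect of over 55% in size.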 In a few lines: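 qHTS cytotoxicity, 1536-well: 2500 cells/well, 5 hr settle, 24 hr compound at 37 C, CellTiter-Glo 30 min RT, luminescence read. Decrease in ATP = toxicity; AC50 via standard Hill equation. Positive control tetraoctylammonium bromide.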
Assay [12] is described as follows: Cell Viability - LYMP2-016 (AID 984).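 Also: cells exposed to compound for 24 hours at 37 °C; % is scaled to controls: 0 for no effect and ±100 for the full control effect; nearly all actives have a fitted effect of over 55% in size.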 In a few lines:
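Human lymphoblastoid cells (LYMP2-016), 2500/well in complete medium, preincubated 5 hr at 37 C, then compound-treated 24 hr at 37 C. Intracellular ATP read by CellTiter-Glo luminescence after 30 min at room temperature; AC50 from Hill-equation concentration-response fits.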

The nature of assay [13]: Cell Viability - LYMP2-024 (AID 988).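 Also: plate controls were DMSO only for no effect and 92 µM tetraoctylammonium bromide for full effect; nearly all actives have a fitted effect of over 60% in size.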 In a few lines: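 ATP-based luminescence (CellTiter-Glo, 30 min RT) after 24 h compound exposure at 37 C of 2500 lymphoblastoid cells/well; decrease in ATP taken as cytotoxicity. qHTS concentration-response fitted to standard Hill equation for AC50.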
The target in assay [14] is Vitamin D3 receptor (Homo sapiens) (UniProt P11473). Put plainly: qHTS assay for small molecule antagonists of vitamin D receptor signaling (AID 588541; calls by dose curve;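 also: receptor activated by calcitriol during compound treatment; % is scaled to controls: 0 for no effect and ±100 for the full control effect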). An outline of the steps:
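Antagonist-mode beta-lactamase reporter assay: HEK293T VDR-UAS-bla cells were exposed to titrated compound alongside 1-alpha,25-dihydroxyvitamin D3 at 3 nM final for 16 h. Values were normalized to the 50 nM agonist control and DMSO basal, with IC50 and efficacy from Hill equation fits.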

Assay [15] in a line: qHTS assay for small molecule antagonists of retinoid X receptor alpha signaling (AID 588546).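 Also: cells stimulated with 9-cis-retinoic acid as agonist; % is scaled to controls: 0 for no effect and ±100 for the full control effect.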 To be noted: HEK293T RXRa-UAS-bla, beta-lactamase ratio, antagonist mode; measured here: W530 green channel, cytotoxicity proxy. In a few lines:
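Beta-lactamase reporter inhibition, read as CCF4 fluorescence ratio (ex 405, em 460/530 nm) after 2 h at RT. HEK293T UAS-bla cells, 2500/well, were stimulated with 9-cis-RA at 500 or 100 nM final alongside test compound for 18 h at 37 C.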

For assay [16], the target named is Voltage-gated inwardly rectifying potassium channel KCNH2 (Homo sapiens) (UniProt Q12809). Put plainly: qHTS Assay for Small Molecule Inhibitors of the Human hERG Channel Activity (AID 588834).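 Also: top concentration of the series differs between compounds; % is scaled to controls: 0 for no effect and ±100 for the full control effect; lower thallium flux fluorescence means stronger hERG block; nearly all actives have a fitted effect of over 50% in size.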 In a few lines: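 In hERG-transduced U2OS cells, dye-loaded for 1 hr at room temperature in dark, test compounds incubated 10 min at 37 °C before thallium stimulation. AC50 values derived by Hill modelling of concentration-response.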

Assay [17] can be described thus: qHTS assay for small molecule disruptors of the mitochondrial membrane potential - 1 hr assay (AID 651754; calls by dose curve; also: % is scaled to controls: 0 for no effect and ±100 for the full control effect; nearly all actives have a fitted effect of over 35% in size). In a few lines: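 Read-out: dye fluorescence at 490 nm ex/535 nm em (monomers) and 540 nm ex/590 nm em (aggregates) in HepG2 cells. Compound exposure 1 hr at 37C, followed by 30 min dye loading.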
Assay [18] is described as follows: qHTS assay for cell viability of HEK293 cells (AID 743288). Also: % is scaled to controls: 0 for no effect and ±100 for the full control effect; nearly all actives have a fitted effect of over 50% in size. The conditions noted are these: ATP luminescence (CellTiter-Glo), 18 h, stronger effect = lower value. An outline of the steps:
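After 18 h compound exposure at 37 C, parental HEK293 cells (2,000/well) are lysed with CellTiter-Glo and luminescence is read following 30 min at room temperature.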

Assay [19] deals with Nuclear receptor subfamily 1 group I member 2 (Rattus norvegicus) (UniProt Q9R1A7). Nature of the assay: qHTS assay for small molecule activators of the rat pregnane X receptor (rPXR) signaling pathway (AID 651751; call rule not given here; also: 0% is about no effect). To be noted: rPXR reporter cells, luciferase (One-Glo), 24 h.
A short description of assay [20]: qHTS assay for small molecule activators of the human pregnane X receptor (PXR) signaling pathway (AID 720659; call rule not given here; also: 0% is about no effect).

Vitamin D3 receptor (Homo sapiens), sequence (P11473 whole entry, looked up): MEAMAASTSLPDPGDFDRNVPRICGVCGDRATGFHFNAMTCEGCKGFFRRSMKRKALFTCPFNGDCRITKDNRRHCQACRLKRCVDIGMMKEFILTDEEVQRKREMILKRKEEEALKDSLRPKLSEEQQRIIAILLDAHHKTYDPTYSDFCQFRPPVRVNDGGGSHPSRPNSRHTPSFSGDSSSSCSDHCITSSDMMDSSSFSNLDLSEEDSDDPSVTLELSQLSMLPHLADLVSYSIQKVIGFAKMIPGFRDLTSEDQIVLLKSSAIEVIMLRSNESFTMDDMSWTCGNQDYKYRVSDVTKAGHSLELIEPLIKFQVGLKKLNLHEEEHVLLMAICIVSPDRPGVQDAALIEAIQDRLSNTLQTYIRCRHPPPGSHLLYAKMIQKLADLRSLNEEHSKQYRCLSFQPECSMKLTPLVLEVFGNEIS
Cytochrome P450 3A4 (Homo sapiens), sequence (P08684 whole entry, looked up): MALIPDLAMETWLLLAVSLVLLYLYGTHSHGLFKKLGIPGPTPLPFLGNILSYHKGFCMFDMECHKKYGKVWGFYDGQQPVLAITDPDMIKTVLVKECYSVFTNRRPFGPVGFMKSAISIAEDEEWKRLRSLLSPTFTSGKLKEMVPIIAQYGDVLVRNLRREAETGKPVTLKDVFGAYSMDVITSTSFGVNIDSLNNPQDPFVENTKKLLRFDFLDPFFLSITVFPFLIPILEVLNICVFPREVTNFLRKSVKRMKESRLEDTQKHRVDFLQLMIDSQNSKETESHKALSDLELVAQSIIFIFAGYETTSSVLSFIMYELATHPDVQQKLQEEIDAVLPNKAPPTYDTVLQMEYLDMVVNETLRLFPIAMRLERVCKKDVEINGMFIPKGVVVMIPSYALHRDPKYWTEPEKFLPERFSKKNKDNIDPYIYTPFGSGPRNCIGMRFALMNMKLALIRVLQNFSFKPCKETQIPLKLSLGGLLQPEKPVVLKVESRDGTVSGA
Nuclear receptor subfamily 1 group I member 2 (Rattus norvegicus), sequence (Q9R1A7 whole entry, looked up): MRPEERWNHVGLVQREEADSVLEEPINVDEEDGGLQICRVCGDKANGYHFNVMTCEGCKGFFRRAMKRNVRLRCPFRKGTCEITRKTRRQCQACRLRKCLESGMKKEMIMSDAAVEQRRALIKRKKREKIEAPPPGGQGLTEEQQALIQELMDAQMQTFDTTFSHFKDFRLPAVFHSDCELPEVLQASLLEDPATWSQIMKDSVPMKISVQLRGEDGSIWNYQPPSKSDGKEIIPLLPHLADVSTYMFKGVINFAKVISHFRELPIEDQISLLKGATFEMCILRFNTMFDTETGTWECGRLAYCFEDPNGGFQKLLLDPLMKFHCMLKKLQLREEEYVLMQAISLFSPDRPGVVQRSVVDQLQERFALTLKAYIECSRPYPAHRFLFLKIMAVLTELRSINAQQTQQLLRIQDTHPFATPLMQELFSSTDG
Voltage-gated inwardly rectifying potassium channel KCNH2 (Homo sapiens), sequence (Q12809 whole entry, looked up): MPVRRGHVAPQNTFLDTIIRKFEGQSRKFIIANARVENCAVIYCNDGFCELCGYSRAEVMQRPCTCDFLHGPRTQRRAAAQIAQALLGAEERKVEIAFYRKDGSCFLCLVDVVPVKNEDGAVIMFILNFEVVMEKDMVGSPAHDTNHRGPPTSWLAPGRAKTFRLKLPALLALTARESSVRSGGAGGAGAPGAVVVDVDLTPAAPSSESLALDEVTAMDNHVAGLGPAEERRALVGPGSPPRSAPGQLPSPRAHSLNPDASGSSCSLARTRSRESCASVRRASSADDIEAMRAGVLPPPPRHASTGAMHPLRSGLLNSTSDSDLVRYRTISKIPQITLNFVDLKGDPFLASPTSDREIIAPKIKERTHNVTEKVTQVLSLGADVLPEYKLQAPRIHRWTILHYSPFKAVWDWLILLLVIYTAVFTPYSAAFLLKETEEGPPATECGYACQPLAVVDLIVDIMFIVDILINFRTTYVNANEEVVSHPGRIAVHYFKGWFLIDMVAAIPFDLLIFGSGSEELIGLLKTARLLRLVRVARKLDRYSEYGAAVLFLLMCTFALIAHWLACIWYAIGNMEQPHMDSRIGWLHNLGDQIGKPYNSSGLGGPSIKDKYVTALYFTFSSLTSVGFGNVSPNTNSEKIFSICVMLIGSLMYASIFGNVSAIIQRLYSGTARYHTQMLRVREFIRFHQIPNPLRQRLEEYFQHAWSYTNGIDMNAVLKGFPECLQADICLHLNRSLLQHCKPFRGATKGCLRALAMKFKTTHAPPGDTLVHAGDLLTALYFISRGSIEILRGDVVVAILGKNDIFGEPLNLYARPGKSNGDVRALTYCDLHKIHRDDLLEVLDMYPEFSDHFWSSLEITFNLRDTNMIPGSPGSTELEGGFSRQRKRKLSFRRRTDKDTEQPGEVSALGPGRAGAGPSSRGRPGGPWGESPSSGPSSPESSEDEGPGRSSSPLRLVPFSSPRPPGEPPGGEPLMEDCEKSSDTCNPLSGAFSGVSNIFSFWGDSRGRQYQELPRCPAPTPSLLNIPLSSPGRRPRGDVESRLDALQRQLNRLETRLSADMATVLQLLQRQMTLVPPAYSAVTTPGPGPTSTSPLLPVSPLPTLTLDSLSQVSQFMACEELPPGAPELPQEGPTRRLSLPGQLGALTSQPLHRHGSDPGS

As for `Clc1cc(Cl)c(Cl)c(Cl)c1`, the Potency result in assay [1], in assay [2], in [3], in [5], in assay [8] and in assay [10] was “inactive” throughout. The Potency result in assay [11], in assay [12], in assay [13], in assay [16] and in assay [17] was “inactive” each time. The result in [4], in assay [6], in [7], in assay [9], in assay [14] and in assay [20] was inactive. The max response in assay [15] is -0.278%; in [18], -14.6% (inactive); in [19] it was -2.54% (inactive).

Consider `c1ccc(C2CO2)cc1` (stereo not given), for which the Potency result in [1], in assay [2], in assay [3], in assay [5], in assay [8] and in assay [10] was “inactive” throughout. Besides, the Potency entry in assay [11], in assay [12], in assay [13], in [16] and in [17] was “inactive” in each case. For the same compound, the call in [4], in [6], in assay [7], in assay [9], in assay [14] and in assay [20] was inactive. The max response in assay [15] was -9.84%; in assay [18] it was -9.74% (inactive); in assay [19], -1.42% (inactive).

Take `Nc1ccc(-c2ccccc2)cc1`: the Potency entry in assay [1], in [2], in [3], in [5], in [10] and in assay [12] was “inactive” each time. Moreover, the Potency entry in assay [13] and in assay [16] was “inactive” throughout. Further, the call in assay [4], in assay [6], in assay [7], in [14] and in [20] was inactive. Also, the Potency in assay [8] is 12.6 µM (active). The max response was -4.26% in [15] and -6.92% (inactive) in assay [18].

Regarding `O=C(O)c1cccc(Cl)c1`, the Potency entry in [1], in [2], in assay [3], in assay [5], in assay [8] and in assay [10] was “inactive” each time. For the same compound, the Potency result in [11], in assay [12], in [13], in assay [16] and in assay [17] was “inactive” throughout. Also, the compound was classed as inactive in assay [4], in assay [6], in assay [7], in assay [9], in assay [14] and in [20]. In addition, the max response in assay [18] was -0.932% (inactive); in [19], 0.516% (inactive).

Take `Nc1ccc(Cl)c(Cl)c1`: the Potency entry in assay [1], in [2], in assay [3], in assay [5], in assay [10] and in [11] was “inactive” each time. For the same compound, the Potency result in [12], in assay [13], in assay [16] and in [17] was “inactive” throughout. Further, the result in assay [4], in [6], in assay [7], in assay [14] and in assay [20] was inactive. In addition, the max response was 2.84% in [15] and 0.573% (inactive) in [19].

For the compound `C=CC(=O)OCC(C)C`, the Potency result in [1], in [2], in assay [3], in [5], in [8] and in [10] was “inactive” throughout. For the same compound, the Potency entry in assay [11], in assay [12], in [13] and in assay [16] was “inactive” throughout. Moreover, the compound was classed as inactive in assay [4], in assay [6], in assay [7], in assay [9], in [14] and in assay [20]. The max response in [15] was 4.12%; in assay [18] it was 2.29% (inactive); in assay [19], -2.18% (inactive).

On to `Oc1c(Cl)cccc1Cl`, for which the Potency entry in assay [1], in assay [2], in [3], in assay [5], in [8] and in assay [10] was “inactive” in each case. The Potency entry in [11], in assay [12], in [13], in assay [16] and in assay [17] was “inactive” each time. Further, the compound was called inactive in assay [4], in assay [6], in [7], in assay [9], in assay [14] and in assay [20]. Also, the max response in [15] was -9.58%; in [18], -3.49% (inactive); in assay [19] it was 5.06% (inactive).

Take `CCC/C=N/O`: the Potency entry in assay [1], in assay [2], in assay [3], in assay [5], in assay [8] and in assay [10] was “inactive” in each case. For the same compound, the Potency entry in assay [11], in assay [12], in assay [13], in assay [16] and in assay [17] was “inactive” in each case. Besides, the compound was classed as inactive in [4], in assay [7], in assay [9], in [14] and in assay [20]. In addition, the max response was -10.3% in assay [15], 1.47% (inactive) in assay [18] and -0.891% (inactive) in [19].
